# Screening data from PubChem.
# DT40 TDP1 no CPT: qHTS for Inhibitors of human tyrosyl-DNA phosphodiesterase 1 (TDP1): qHTS in cells in absence of CPT; hit rate 15% among 420,000; Potency, µM (series often up to 46.2 µM), most hits filed as inhibitors; DT40 Tdp1-/- hTDP1 cells, no CPT, ATP luminescence, 48 h; AID 686978, 2013; note: nearly all actives have a fitted effect of over 55% in size
#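 DT40 Tdp1-/-;hTDP1 cells, no CPT (DMSO vehicle only), 400 cells/well; compounds pin-transferred; ≥48 hr, 37 °C; CellTiter-Glo 30 min RT dark, luminescence read.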
# uPA surface inh: cell surface uPA generation inhibition | hit rate 0.31% among 330,000 | cell surface uPA generation assay, qHTS | Potency, µM (doses to about 38.3 µM), hits mostly inhibitors | AID 540303; active = well fitted inhibition curve with a large enough effect; inconclusive = small, poorly fitted or top-dose-only effect; inactive = no such curve, though single readings can be large or run the other way; tested in mouse RAW 264.7 cells; note: nearly all actives have a fitted effect of over 55% in size
# HT1080NT lethal: kills 2HG-producing HT-1080-NT fibrosarcoma cells; HT-1080-NT fibrosarcoma viability, CellTiter-Glo ATP luminescence, 48 h; hit rate 1.6% among 360,000; AID 686970; Potency, µM (series often up to 46.1 µM), usual class: cytotoxic;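 note: NT is the 2HG producing partner of a matched IDH1 knockdown line; nearly all actives have a fitted effect of over 55% in size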
#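 Toxicity toward the 2HG-producing NT line was scored as %Activity, normalised to DMSO and no-cell wells, from CellTiter-Glo luminescence after 48 hours' treatment.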
# TDP1 cell CPT: growth inhibition of DT40 Tdp1-/-;hTDP1 cells with camptothecin (screen for TDP1 inhibitors) | chicken DT40 Tdp1-/-;hTDP1 cells + 20 nM CPT, ATP luminescence, 48 h | Potency, µM (highest dose often 46.2 µM), most hits filed as inhibitors | hit rate 12% among 420,000 | AID 686979; note: nearly all actives have a fitted effect of over 55% in size
#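 Chicken DT40 Tdp1-/- cells stably complemented with human TDP1 were seeded at 400 cells/well in medium containing 20 nM camptothecin, exposed to pin-transferred compounds, and grown at 37 °C for at least 48 hr. Viability was read as ATP luminescence.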
# IL1B secr inh: inhibitors of inflammasome signaling (IL-1 beta secretion) | THP-1 LPS/ATP IL-1B secretion, AlphaLISA, 16 h; hits give low values | activity change, % at 57.5 µM | hit rate 4.7% among 360,000; in the data active = activity change below about -50%; inconclusive = mostly about -30% to -49%
#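 THP-1 cells pretreated 1 hr with compounds (up to 57.5 uM final), then stimulated with LPS (250 ng/mL final) plus ATP (1.25 mM final); secreted IL-1B measured by AlphaLISA after 16 hr, decreased signal indicating inhibition.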
# HT1080 IDH1KD tx: HT-1080 IDH1 knockdown cell toxicity (counter line) | AID 686971 | HT-1080 IDH1 knockdown viability, ATP luminescence, 48 h | Potency, µM (titrated, usually from 46.1 µM), usual class: cytotoxic | hit rate 2% among 360,000
#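 Assay cells: HT-1080 with IDH1 knockdown, 750 per well, RPMI/5% FBS. Exposure: 48 h at 37 °C following 2 h pre-incubation. Read: CellTiter-Glo luminescence; fitted concentration-response, curve class assigned.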
# Hits are given with their value; – = inactive; ? = inconclusive; · = no result given; [ ] = dose if it differs, or a comment. A selection: hits, their analogues and other compounds. The true share with any hit is near 19%. Unless noted, calls come from the whole dose curve; as a rule, active = well fitted curve in the direction sought with a large enough effect; inconclusive = small, poorly fitted or top-dose-only effect, or another doubt; inactive = no such curve, though single readings can be large; an effect the other way counts as inactive or inconclusive.
SMILES,DT40 TDP1 no CPT,uPA surface inh,HT1080NT lethal,TDP1 cell CPT,IL1B secr inh,HT1080 IDH1KD tx
Nc1nc2ccccc2n1CCOc1ccc(Cl)cc1,?,–,?,?,–,?
O=C(Cn1ncc2c3ccccc3n(Cc3cccc(Cl)c3)c2c1=O)N1CCCCCC1,21µM,·,·,18µM,·,·
C/C(=N/NC(=O)c1ccco1)c1cccc(NC(=O)c2ccc(C)o2)c1,–,–,–,–,–,–
COc1ccc(-c2[nH]c3ccccc3c2SCCN)cc1,?,–,–,?,-59.2,–
CCCNC(=O)C1(C)CCCN(C(=O)c2ccc3ccccc3c2)C1 (centres undefined),?,·,?,–,–,–
O=C(COc1ccc2ccc(=O)oc2c1)Nc1cccc(S(=O)(=O)N2CCCCC2)c1,12µM,–,–,?,–,–
Cc1ccc(C(C)(C)C)c(OCCOCCN2CCCC2)c1,?,–,–,15µM,–,–
CC1=C(C(=O)OCCC(C)C)C(c2ccc3c(c2)OCO3)NC(=O)N1 (centres undefined),?,–,–,?,–,–
Cc1cc(C)c2c(N)c(C(=O)c3ccccc3)sc2n1,?,–,–,–,–,–
COc1ccc(-c2c(C)oc3ccc(C)cc23)cc1,–,·,–,–,–,–
Cc1ccc(S(=O)(=O)c2cc3c(=O)n4cccc(C)c4nc3n(CC3CCCO3)c2=N)cc1C (centres undefined),6.51µM,–,–,5.8µM,–,–
CC1CCC(NC(=O)CCS(=O)(=O)c2ccc3c(c2)NC(=O)CS3)CC1 (centres undefined),–,–,–,–,–,–
CCOc1ccc(-c2ncncc2-c2ccc(OC)c(OC)c2)c(O)c1,–,–,–,?,–,–
CN1/C(=C\C(=O)c2cccc(S(=O)(=O)N3CCCCC3)c2)C(C)(C)c2ccccc21,?,–,–,?,–,–
CC(C)(C)[C@H]1CCC(=O)N([C@H](CSc2ccccc2)Cc2ccccc2)CC1,?,–,–,23µM,–,–
COc1ccc(OC)c(S(=O)(=O)N2Cc3ccccc3CC2C(=O)Nc2ccc(C(C)=O)cc2)c1 (centres undefined),10µM,·,·,?,·,·
CCc1cccc(NC(=O)Nc2csc3c2CCCC3)c1,23µM,·,·,21µM,·,·
COCCN(CCOC)Cc1cc(=O)oc2cc(C)ccc12,–,·,–,–,–,–
O=C1NCCc2c1[nH]c1ccccc21,–,–,–,–,–,–
COc1ccc(-c2cc(C(=O)Nc3ccc(OC)c(OC)c3)[nH]n2)c(C)c1,?,·,–,?,?,–
c1ccc(CCN(Cc2ccccc2)Cc2nc(C3CC3)no2)cc1,–,–,–,–,–,–
Cc1cc(C(=O)CSc2nc(N)cc(=O)[nH]2)c(C)n1-c1ccc(OC(F)F)cc1,1.8µM,–,–,2.6µM,–,?
CNC(C)C(=O)NC(C(=O)N1CCCC1C(=O)NNc1ccccc1)C(C)C (centres undefined),–,?,1.3µM,–,–,2.3µM
CCc1ccccc1NC(=O)C1(S(=O)(=O)c2ccc(C)cc2)CC1,–,–,–,–,–,–
CN(C)N=C1c2cc(S(=O)(=O)N3CCOCC3)ccc2-c2ccc(S(=O)(=O)N3CCOCC3)cc21,21µM,–,–,?,–,–
SMILES,DT40 TDP1 no CPT,uPA surface inh,HT1080NT lethal,TDP1 cell CPT,IL1B secr inh,HT1080 IDH1KD tx
Cc1noc(Cn2c(=O)c3ccccc3n(CC(=O)Nc3cc(Cl)ccc3C)c2=O)n1,–,·,·,–,·,·
COc1cccc(C(=O)Nc2nnc(-c3ccc(F)cc3)o2)c1,9.2µM,?,–,10µM,–,–
COc1ccc(-c2cc(-c3cc(C)ccc3O)[nH]n2)cc1,?,–,3.66µM,?,?,?
Cc1ccc(NC(=O)c2nc(SCc3ccccc3F)ncc2Cl)cc1,–,·,·,–,·,·
CC(=O)N1CCN(c2ccc(NC(=O)c3ccc4c(c3)OCCO4)cc2)CC1,–,–,–,–,–,–
COc1ccc(/C=C/C(=O)c2nc3ccccc3n2CC(=O)c2ccc(OC)cc2)cc1,–,–,–,–,–,–
O=C(Nc1ccc2ccccc2c1)OC1CCS(=O)(=O)C1 (centres undefined),–,·,–,–,·,–
COc1cccc(-c2coc3c(C)c4oc(=O)c(CCC(=O)O)c(C)c4cc23)c1,?,–,?,–[9.04 µM],-60,?
O=C(NCC(c1ccco1)N1CCN(c2ccc(F)cc2)CC1)c1ccc2c(c1)OCO2 (centres undefined),?,–,–,?,–,–
CC(C)c1ccc(NC(=O)CN2C=NS(=O)(=O)c3ccccc32)cc1,–,·,·,–,·,·
C/C=C/c1ccc2c(c1)O[C@H](CN(C)CC1CCOCC1)[C@@H](C)CN([C@H](C)CO)S2(=O)=O,18.4µM,·,–,23.1µM,–,–
CCOC(=O)[C@H]1[C@H]2COc3ccc(OC)cc3[C@@H]2N2C(=O)CN(Cc3ccccc3)C(=O)[C@@]12C,?,–,–,–,–,–
CCC(C)CCN1C(N(C)C)=NC[C@@H]1Cc1ccccc1 (some centres undefined),?,?,–,12µM,–,–
COc1ccccc1C(=O)Nc1ccccc1C(=O)OCc1cc(=O)n2ccsc2n1,–,·,·,–,·,·
CCOc1ccc(NC(=O)C2Cc3ccccc3N2C(=O)c2ccccc2)cc1 (centres undefined),20.6µM,·,·,23.1µM,·,·
CC(=O)c1ccc(C(=O)Nc2nnc(-c3ccc(Cl)cc3)o2)cc1,9.2µM,?,?,9.2µM,–,?
CCOCc1c(C(=O)N2CCN(CCOc3ccc(Cl)cc3)CC2)oc2ccccc12,15µM,–,?,?,?,–
NC(COCc1ccccc1)c1csc(Nc2ccc(C(=O)NCCO)cc2)n1 (centres undefined),?,·,–,?,–,–
O=[N+]([O-])c1ccccc1Nc1cccc(F)c1,–,–,–,–,–,–
Clc1ccc(-c2nc3c4ccccc4ccn3c2CC2CCCCC2)cc1,–,·,–,–,–,–
COc1ccc(N(CC(=O)Nc2cc(C)ccc2C)S(=O)(=O)c2ccccc2[N+](=O)[O-])c(OC)c1,11.6µM,–,–,?,–,–
CCN(CC(=O)NC(C)(C)C)C(=O)COc1c(Cl)cc(Cl)c2ccc(C)nc12,13µM,–,–,23µM,–,–
COc1ccc(C2Nc3ccccc3C(=O)N2Cc2ccccc2)cc1 (centres undefined),?,?,–,?,–,–
Cc1ccc(N2CC(NC(=O)c3ccc(S(=O)(=O)N4CCCC4)cc3)CC2=O)cc1C (centres undefined),18µM,·,·,?,·,·
O=C(NCc1ccccc1)c1cc(C2CCCCN2C(=O)c2cccs2)on1 (centres undefined),?,·,–,18µM,–,–
